Source: PubChem (several laboratories)
ABCB6 inh MLPCN: inhibitors of human ABC transporter ABCB6; Q9NP58; K562-ABCB6 porphyrin accumulation, flow cytometry, 1 h; hits give low values; fluorescence ratio to DMSO, % at 10 µM; 360,000 tested, 0.19% active;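 active = fluorescence ratio to DMSO below 75%, the collection mean minus 3 SD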;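 also: signal is porphyrin accumulated inside mitochondria; 100% equals median channel fluorescence of DMSO control wells; lower ratio means ABCB6 inhibition with less porphyrin fluorescence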
Target sequence (Q9NP58 whole entry, looked up): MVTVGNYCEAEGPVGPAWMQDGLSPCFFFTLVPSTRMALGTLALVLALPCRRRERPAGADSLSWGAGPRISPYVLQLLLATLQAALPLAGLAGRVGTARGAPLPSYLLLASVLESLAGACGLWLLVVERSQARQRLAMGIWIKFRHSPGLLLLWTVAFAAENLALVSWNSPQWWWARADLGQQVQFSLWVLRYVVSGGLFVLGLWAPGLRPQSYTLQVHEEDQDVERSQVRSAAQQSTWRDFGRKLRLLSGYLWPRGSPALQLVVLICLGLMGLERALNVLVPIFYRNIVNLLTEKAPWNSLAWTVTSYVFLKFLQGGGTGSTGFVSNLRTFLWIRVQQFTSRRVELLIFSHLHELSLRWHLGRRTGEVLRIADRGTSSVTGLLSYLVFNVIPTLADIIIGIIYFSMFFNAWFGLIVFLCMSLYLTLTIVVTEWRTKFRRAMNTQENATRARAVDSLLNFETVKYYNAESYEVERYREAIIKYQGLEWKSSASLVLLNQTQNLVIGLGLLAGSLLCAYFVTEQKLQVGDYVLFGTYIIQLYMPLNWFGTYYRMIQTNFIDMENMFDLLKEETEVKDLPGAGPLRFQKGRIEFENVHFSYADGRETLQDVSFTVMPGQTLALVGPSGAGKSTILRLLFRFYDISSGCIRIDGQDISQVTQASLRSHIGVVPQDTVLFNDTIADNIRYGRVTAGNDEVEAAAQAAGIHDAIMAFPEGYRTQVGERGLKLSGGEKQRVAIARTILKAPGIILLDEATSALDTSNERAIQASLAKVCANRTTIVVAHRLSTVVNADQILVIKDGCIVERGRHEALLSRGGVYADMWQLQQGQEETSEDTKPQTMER
hiPSC survival: increases survival of single human iPS cells; hiPSC single-cell survival, ATPlite luminescence; 100% = ROCK inhibitor wells, 0% = DMSO; 360,000 tested, 0.044% active; survival enhancement, % at 20 µM; in the data active = survival enhancement above about 18%;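 also: cells exposed to compounds for 16 hours before the ATP read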
DAGLB inh: blocks human DAGLB lipase activity | Q8NCG7 | HEK293T DAGLB membrane lysate, EnzChek fluorogenic substrate | inhibition, % at 5.17 µM | 340,000 tested, 0.059% active | AID 504411; in the data active = inhibition above about 34%;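 also: 0% = enzyme with vehicle and 100% = wells lacking enzyme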
TMEM16A act: activators or potentiators of mouse TMEM16A chloride channel. Q8BHY3. HEK293 TMEM16A/YFP-H148Q/I152L, iodide quench fluorescence; hits give low values. B-score at 10 µM. 340,000 tested, 0.3% active. AID 623877;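 active = fluorescence-ratio B-score plate-corrected deviation score at least 3 library SD below zero, with starting fluorescence score within 5 deviations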;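 also: channel opened by trigger with iodide after compound preincubation; score built on the fluorescence ratio of max minus min over baseline; more negative score means more quench and so TMEM16A activation or potentiation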
TMEM16A inh: blocks the mouse calcium-activated chloride channel TMEM16A; AID 588511; normalized B-score (activity score, 25-100; higher = stronger inhibition) at 10 µM; 310,000 tested, 1.2% active; Q8BHY3; HEK293 TMEM16A/YFP iodide influx fluorescence, ionomycin;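 active = ratio plate-corrected score three or more library SD toward inhibition, starting fluorescence score within five deviations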;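 also: score derived from kinetic fluorescence span divided by baseline fluorescence per well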
Active calls of the source: *; i = inactive; nt = no result shown. Compounds with a hit are over-represented: about 1.5% of the library has one in this group of screens.

SMILES	ABCB6 inh MLPCN	hiPSC survival	DAGLB inh	TMEM16A act	TMEM16A inh
CCOc1ccc(Nc2ccc([N+](=O)[O-])c3nonc23)cc1	104	0	31	i	100*
N#CC1=C(N)Oc2cc(O)c(Cl)cc2C1c1cccnc1 (stereo unspecified)	99	0	2	-5.2*	i
Cc1cccc(C)c1NC(=O)C(=O)NCCc1c[nH]c2ccccc12	99	-1	1	i	i
COc1cc(/C=C(\C#N)C(=O)N2CCc3ccccc32)ccc1O	101	0	1	i	i
COc1ccc2c(c1OC)C(=O)N(c1cccc(C)c1)C2=O	100	2	0	-4.9*	i
O=C1c2ccccc2-c2onc3ccc(N4CCCC4)c1c23	137	0	-47	-8.3*	nt
N#CCOc1ccccc1CNC[C@H]1O[C@@H](n2cnc(C(N)=O)n2)[C@H](O)[C@@H]1O	97	0	-3	nt	nt
Cc1sc2c(=O)n3c(nc2c1C(=O)NC1CCCCC1)CCCCC3	104	-2	-6	i	i
Cc1ccc(S(=O)(=O)Nc2cccc(-n3cnnn3)c2)cc1C	109	0	5	i	i
CC(=O)Nc1ccc(S(=O)(=O)N2CCC(C(=O)NCCc3c[nH]c4ccccc34)CC2)cc1	147	0	-1	i	i
CCCCCCCCCCCCN1[C@@H](CC(=O)O)c2cc(F)ccc2S1(=O)=O	100	-2	12	i	100*
C[C@H](O)[C@H](O)[C@H]1CNc2nc(N)[nH]c(=O)c2N1	105	5	3	i	i
COc1ccc(NS(=O)(=O)c2cccc(NC(=O)NC3CCCCC3)c2)cc1	93	0	-1	i	25*
CSC1=NSC2=NC(=O)/C(=C\c3cccs3)C(=N)N12	100	-1	8	i	100*
O=C(Nc1ccccc1)c1cc(C2CCCN(C(=O)OCc3ccccc3)C2)on1 (stereo unspecified)	98	-2	nt	nt	nt
O=C(N/N=C/c1ccc(-c2ccc(S(=O)(=O)Nc3ncccn3)cc2)o1)c1cc2ccccc2cc1O	107	7	22	i	100*
Nc1ccc2nc3c(=O)n(CCc4ccccc4)c(=O)[nH]c3nc2c1	147	0	nt	-6.6*	i
COc1ccc(-c2c[n+]3c(n2-c2ccccc2)SCC3)cc1OC	98	0	-1	-29*	i
CCOC(=O)c1c(NC(=O)/C=C/C(=O)O)sc(C)c1-c1ccc(C(C)(C)C)cc1	101	-1	20	i	25*
CCSc1nc2c(c(=O)[nH]c(=O)n2C)n1CC(O)COc1ccccc1C (stereo unspecified)	100	4	2	-4.6*	i
Cc1ccc(C(=O)C2C(=O)C3CCC2C3)cc1 (stereo unspecified)	98	-2	nt	nt	nt
CNS(=O)(=O)c1cccc(C(=O)OCC(=O)NC(C)CCc2ccccc2)c1 (stereo unspecified)	95	0	2	i	i
O=C(CCc1nc(-c2ccccc2)c(-c2ccccc2)o1)OCc1ccc(Cl)cc1	102	4	-11	-5.5*	i
CCN(C(=O)COC(=O)c1nccnc1N)c1cccc2ccccc12	99	1	3	i	nt
CN(Cc1ccccc1)C(c1ccnc2ccccc12)c1nnnn1-c1ccc2c(c1)OCCO2 (stereo unspecified)	94	0	nt	nt	nt
SMILES	ABCB6 inh MLPCN	hiPSC survival	DAGLB inh	TMEM16A act	TMEM16A inh
CCC(/C=N/NC(=O)C(N)=O)CC	93	-1	1	-5.3*	i
Nc1ncnc(N)c1N=Nc1ccccc1	97	0	2	i	i
O=C(COC(=O)c1ccc[nH]c1=O)NC1CCCCCCC1	95	-1	-1	-22*	i
COC(=O)C1CCN(Cc2ccc(OCCCN3CCN(c4ccc([N+](=O)[O-])cc4)CC3)cc2)CC1	103	1	2	i	25*
O=C1CN(S(=O)(=O)c2cccc(Cl)c2Cl)CCN1	97	0	1	i	nt
Cc1c(C(N)=O)c(-c2ccccc2)nn1-c1ccccc1	92	1	-1	i	i
CCCCc1c(-c2ccc(OC)cc2)ncn1CCc1ccccc1OC	126	0	nt	nt	nt
Cc1ccc(-c2nn(-c3ccc(F)cc3)cc2C(=O)N2CCN(C3CCS(=O)(=O)C3)CC2)cc1 (stereo unspecified)	87	0	0	-37*	nt
Cc1cccc(S(=O)(=O)N2CCCc3ccccc32)c1	95	-1	-10	i	i
CCCCNS(=O)(=O)c1ccc2nc(SCC(=O)Nc3sccc3C#N)[nH]c2c1	95	-1	0	i	100*
Cn1c(=O)[nH]c(=O)c2c1nc(Br)n2Cc1cccc(Br)c1	99	0	3	i	i
O=C(O)c1ccc(NC2=C/C(=N/S(=O)(=O)c3ccccc3)c3ccccc3C2=O)cc1	111	-1	14	i	nt
CCCCC(Sc1nc(C)c(Cc2ccccc2)c(=O)[nH]1)C(=O)O (stereo unspecified)	105	-1	1	i	i
COc1ccc(CCN2CCCn3c2nc2c3c(=O)n(CC(C)C)c(=O)n2C)cc1OC	93	0	-2	i	i
C(=C\c1ccccc1)/CN1CCN(C(c2cc3ccccc3o2)c2nnnn2C2CCCCC2)CC1 (stereo unspecified)	102	-1	nt	nt	nt
O=C(OCC(=O)c1c[nH]c2ccccc12)c1cccc([N+](=O)[O-])c1	111	2	-1	nt	nt
Cc1c(C)c2ccc(OCc3ccc(C(=O)O)o3)c(C)c2oc1=O	84	-3	0	i	i
CN(C)c1ccc(-c2noc(C3CCN(C(=O)Nc4ccc(Cl)cc4)CC3)n2)cc1	84	0	1	-4.6*	i
Cc1cccc(OCC(=O)N/N=C\c2cccn2C)c1C	67*	0	-3	i	i
CCN1C(=O)c2cccc3c(S(=O)(=O)Nc4nc(C)cs4)ccc1c23	100	-4	2	-5.1*	i
CCCOC(=O)C1NC(=O)N2C(C(=O)OCCC)C(C)(C)S[C@H]12 (stereo partly specified)	99	23*	-2	i	i
C=CCN1C(=O)/C(=C\c2ccc(Cl)cc2)N=C1SCC(=O)NCCC	96	-4	1	-27*	i
